According to PubChem BioAssay (NCATS):
Records with an inconclusive call do not appear. A call without a number means that no potency is given here. Unmarked numbers belong to inactive results. Calls of active or inactive are those of the source. The call rests on the fitted dose curve; in most records, active means well fitted curve in the direction sought with a large enough effect; inconclusive means small, poorly fitted or top-dose-only effect, or another doubt; inactive means no such curve, though single readings can be large; an effect the other way counts as inactive or inconclusive.

What was measured:
[1] = S16 Schwann cell PMP22 intronic element firefly luciferase assay (AID 624032); further: nearly all actives have a fitted effect of over 30% in size; further: potency means the concentration at half of the fitted maximal effect
Procedure, shortened: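 Rat S16 Schwann cells stably carrying a PMP22 intronic element-driven Fluc reporter were seeded overnight, then exposed to compounds for 24 h at 37 °C. Luminescence was normalized to PTC124 (positive control) and DMSO (0% activity).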

[2] = tested on: 3D7; test: qHTS profiling for inhibitors of Plasmodium falciparum proliferation (AID 504749); further: nearly all actives have a fitted effect of over 60% in size; further: potency means the concentration at half of the fitted maximal effect; settings: P. falciparum in erythrocytes, SYBR Green DNA, 72 h; series mostly up to 28.7 µM
Procedure, shortened: (§1)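 P. falciparum-infected erythrocytes (0.3% parasitemia, 2.5% hematocrit final) were exposed to compounds for 72 h at 37 C in 5% CO2, then lysed with SYBR Green buffer overnight at room temperature; parasite DNA fluorescence was normalized to artemisinin and DMSO controls.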

[3] = tested on: 7G8; test: as above; settings: P. falciparum in erythrocytes, SYBR Green DNA, 72 h; series mostly up to 28.7 µM
Procedure, shortened: as §1

[4] = tested on: ATS189; test: as above; settings: P. falciparum in erythrocytes, SYBR Green DNA, 72 h; series mostly up to 28.7 µM
Procedure, shortened: as §1

[5] = tested on: CP250; test: as above; settings: P. falciparum in erythrocytes, SYBR Green DNA, 72 h; series mostly up to 28.7 µM
Procedure, shortened: as §1

[6] = tested on: CP265; test: as above; settings: P. falciparum in erythrocytes, SYBR Green DNA, 72 h; series mostly up to 28.7 µM
Procedure, shortened: as §1

[7] = tested on: CP335; test: as above; settings: P. falciparum in erythrocytes, SYBR Green DNA, 72 h; series mostly up to 28.7 µM
Procedure, shortened: as §1

[8] = tested on: DIV30; test: as above; settings: P. falciparum in erythrocytes, SYBR Green DNA, 72 h; series mostly up to 28.7 µM
Procedure, shortened: as §1

[9] = tested on: PC15; test: as above; settings: P. falciparum in erythrocytes, SYBR Green DNA, 72 h; series mostly up to 28.7 µM
Procedure, shortened: as §1

[10] = tested on: SC27B; test: as above; settings: P. falciparum in erythrocytes, SYBR Green DNA, 72 h; series mostly up to 28.7 µM
Procedure, shortened: as §1

[11] = tested on: CP247; test: as above; settings: P. falciparum in erythrocytes, SYBR Green DNA, 72 h; series mostly up to 28.7 µM
Procedure, shortened: as §1

[12] = tested on: CP252; test: as above; settings: P. falciparum in erythrocytes, SYBR Green DNA, 72 h; series mostly up to 28.7 µM
Procedure, shortened: as §1

[13] = tested on: PAD; test: as above; settings: P. falciparum in erythrocytes, SYBR Green DNA, 72 h; series mostly up to 28.7 µM
Procedure, shortened: as §1

[14] = tested on: AA1029; test: as above; settings: P. falciparum in erythrocytes, SYBR Green DNA, 72 h; series mostly up to 28.7 µM
Procedure, shortened: as §1

[15] = tested on: AS120; test: as above; settings: P. falciparum in erythrocytes, SYBR Green DNA, 72 h; series mostly up to 28.7 µM
Procedure, shortened: as §1

[16] = molecular target: Ubiquitin carboxyl-terminal hydrolase 1 (Homo sapiens) (UniProt O94782); test: Inhibitors of USP1/UAF1: Pilot qHTS (AID 504865);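 further: rhodamine fluorescence freed from ubiquitin-rhodamine substrate followed over time; top concentration of the series differs between compounds; nearly all actives have a fitted effect of over 35% in size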
Procedure, shortened: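 In 50mM HEPES pH 7.8 containing 0.5mM EDTA, 1mM TCEP, 0.1 mg/ml BSA and 0.01% Tween-20, 1nM USP1/UAF1 is exposed to compound for 15 min, then Ub-Rho (150nM final) is added and fluorescence is read over time.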

[17] = tested on: ATS95; test: qHTS profiling for inhibitors of Plasmodium falciparum proliferation (AID 504749); further: nearly all actives have a fitted effect of over 60% in size; further: potency means the concentration at half of the fitted maximal effect; settings: P. falciparum in erythrocytes, SYBR Green DNA, 72 h; series mostly up to 28.7 µM
Procedure, shortened: as §1

[18] = tested on: TAB113; test: as above; settings: P. falciparum in erythrocytes, SYBR Green DNA, 72 h; series mostly up to 28.7 µM
Procedure, shortened: as §1

[19] = tested on: CP237; test: as above; settings: P. falciparum in erythrocytes, SYBR Green DNA, 72 h; series mostly up to 28.7 µM
Procedure, shortened: as §1

[20] = tested on: TAB109; test: as above; settings: P. falciparum in erythrocytes, SYBR Green DNA, 72 h; series mostly up to 28.7 µM
Procedure, shortened: as §1

Sequence of Ubiquitin carboxyl-terminal hydrolase 1 (Homo sapiens) (O94782 whole entry, looked up): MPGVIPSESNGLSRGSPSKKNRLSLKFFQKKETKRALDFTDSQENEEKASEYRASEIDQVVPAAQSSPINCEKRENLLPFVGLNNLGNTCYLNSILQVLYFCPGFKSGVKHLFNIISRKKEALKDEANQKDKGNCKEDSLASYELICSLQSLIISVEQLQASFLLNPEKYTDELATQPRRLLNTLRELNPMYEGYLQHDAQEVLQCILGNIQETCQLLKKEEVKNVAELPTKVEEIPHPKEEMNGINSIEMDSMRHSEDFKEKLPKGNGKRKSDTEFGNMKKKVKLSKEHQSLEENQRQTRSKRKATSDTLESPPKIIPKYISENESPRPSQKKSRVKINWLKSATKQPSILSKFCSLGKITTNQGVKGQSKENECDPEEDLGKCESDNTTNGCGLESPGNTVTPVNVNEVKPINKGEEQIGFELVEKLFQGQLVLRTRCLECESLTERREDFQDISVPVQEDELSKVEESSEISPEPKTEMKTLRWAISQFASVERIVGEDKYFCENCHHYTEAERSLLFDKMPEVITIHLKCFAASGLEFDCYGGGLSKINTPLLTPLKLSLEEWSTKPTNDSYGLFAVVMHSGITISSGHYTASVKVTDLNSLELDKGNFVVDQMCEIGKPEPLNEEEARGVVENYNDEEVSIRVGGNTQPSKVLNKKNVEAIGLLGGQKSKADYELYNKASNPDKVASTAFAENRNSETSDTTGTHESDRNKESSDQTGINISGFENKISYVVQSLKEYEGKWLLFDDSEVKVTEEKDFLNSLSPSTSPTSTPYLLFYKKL

## C[C@@H]1CC2[C@@H]3C[C@H](F)C4=CC(=O)C(Cl)=C[C@]4(C)[C@@]3(F)[C@H](O)C[C@]2(C)[C@@]1(O)C(=O)CO (stereo partly specified)
[1]
  Potency: inactive
[2]
  Potency: inactive
[3]
  Potency: 8.91 µM (active)
[4]
  Potency: inactive
[5]
  Potency: inactive
[6]
  Potency: inactive
[7]
  Potency: inactive
[8]
  Potency: inactive
[9]
  Potency: inactive
[10]
  Potency: inactive

## CC[C@H]1OC(=O)[C@H](C)C(=O)[C@H](C)[C@@H](OC2O[C@H](C)C[C@H](N(C)C)[C@@H]2O)[C@@](C)(OC)C[C@@H](C)C(=O)[C@@H](C)C2N(CCCCn3cnc(-c4cccnc4)c3)C(=O)O[C@@]21C (stereo partly specified)
[3]
  Potency: 7.94 µM (active)
[11]
  Potency: inactive
[5]
  Potency: inactive
[12]
  Potency: inactive
[6]
  Potency: inactive
[13]
  Potency: 11.2 µM (active)
[9]
  Potency: inactive

## C=C1CC[C@H](O)C/C1=C/C=C1\CCC[C@]2(C)[C@@H]([C@H](C)CCCC(C)(C)O)CC[C@@H]12
[3]
  Potency: 10 µM (active)
[14]
  Potency: 12.6 µM (active)
[15]
  Potency: 10 µM (active)
[11]
  Potency: 8.91 µM (active)
[8]
  Potency: 9.53 µM (active)

## COc1ccc(CC(C)NCC(O)c2ccc(O)c(NC=O)c2)cc1 (stereo unspecified)
[16]
  Potency: inactive

## Oc1cc2cc(CCN3CCN(c4nsc5ccccc45)CC3)c(Cl)cc2[nH]1
[1]
  Potency: inactive
[3]
  Potency: 6.31 µM (active)
[14]
  Potency: inactive
[4]
  Potency: inactive
[17]
  Potency: inactive
[11]
  Potency: 10 µM (active)
[12]
  Potency: inactive
[6]
  Potency: inactive
[10]
  Potency: inactive
[18]
  Potency: inactive

## CCC1OC(=O)C[C@@H](O)[C@H](C)[C@@H](OC2OC(C)CC(N(C)C)C2O)[C@@H](CC=O)C[C@@H](C)C(=O)/C=C/[C@]2(C)OC2C1C (stereo partly specified)
[16]
  Potency: inactive
[3]
  Potency: 4.47 µM (active)
[19]
  Potency: 5.01 µM (active)
[12]
  Potency: 3.55 µM (active)
[7]
  Potency: 1.2 µM (active)
[9]
  Potency: inactive
[20]
  Potency: 0.794 µM (active)

## Cc1cncc(C(=O)O)[n+]1[O-]
[16]
  Potency: inactive
[1]
  Potency: inactive
[2]
  Potency: inactive
[3]
  Potency: inactive
[17]
  Potency: inactive
[19]
  Potency: inactive
[7]
  Potency: inactive
[8]
  Potency: inactive
[13]
  Potency: inactive
[9]
  Potency: inactive
[10]
  Potency: inactive
[18]
  Potency: inactive

## C=C1CC[C@H](O)C/C1=C/C=C1\CCC[C@]2(C)[C@@H]([C@H](C)CC[C@@H](O)C(C)(C)O)CC[C@@H]12
[3]
  Potency: 8.91 µM (active)
[15]
  Potency: 10 µM (active)
[19]
  Potency: 10 µM (active)
[8]
  Potency: 13.5 µM (active)
[10]
  Potency: 11.2 µM (active)

## C=C1CCC(O)C/C1=C/C=C1\CCC[C@]2(C)[C@@H]([C@H](C)/C=C/[C@H](C)C(C)C)CC[C@@H]12 (stereo partly specified)
[1]
  Potency: 36.1 µM (active)
[2]
  Potency: inactive
[3]
  Potency: 10 µM (active)
[14]
  Potency: inactive
[19]
  Potency: inactive
[7]
  Potency: inactive
[8]
  Potency: inactive

## CC1=C(/C=C/C(C)=C\C=C\C(C)=C\C=C\C=C(C)\C=C\C=C(C)\C=C\C2=C(C)C[C@@H](O)CC2(C)C)C(C)(C)C[C@H](O)C1
[3]
  Potency: 1.26 µM (active)
[14]
  Potency: 12.6 µM (active)
[15]
  Potency: 12.6 µM (active)
[19]
  Potency: 11.2 µM (active)
[6]
  Potency: inactive
[7]
  Potency: 15.1 µM (active)
[13]
  Potency: 14.1 µM (active)
[18]
  Potency: inactive

## CCN(CC)CCOCCOC(=O)C(CC)(CC)c1ccccc1 (tested in a mixture with another compound)
[16]
  Potency: inactive
[1]
  Potency: inactive
[2]
  Potency: inactive
[3]
  Potency: 5.62 µM (active)
[17]
  Potency: inactive
[11]
  Potency: inactive
[6]
  Potency: 1.12 µM (active)
[13]
  Potency: inactive
[20]
  Potency: inactive

## COC(=O)C1[C@@H](OC)C(OC(=O)COc2ccc(OC)cc2)C[C@@H]2CN3CCc4c([nH]c5cc(OC)ccc45)[C@H]3C[C@H]12 (stereo partly specified)
[16]
  Potency: inactive
[2]
  Potency: 10 µM (active)
[3]
  Potency: 7.94 µM (active)
[14]
  Potency: 10 µM (active)
[15]
  Potency: 11.2 µM (active)
[4]
  Potency: 11.2 µM (active)
[7]
  Potency: 12 µM (active)
[8]
  Potency: 8.49 µM (active)
[13]
  Potency: 11.2 µM (active)

## Cc1cc(O)c2c(c1)OC1(C)CCC3C(C)(C)CCCC34COC2C14 (stereo unspecified)
[1]
  Potency: 28.7 µM (active)
[3]
  Potency: 8.91 µM (active)
[14]
  Potency: 10 µM (active)
[18]
  Potency: 8.91 µM (active)

## O=C(O)c1ccccc1-c1c2ccc(=O)cc-2oc2cc(O)ccc12
[16]
  activity change, negative = inhibition: -94.3% [at 11.4 µM]
[1]
  Potency: inactive

## C=C1CC2C3C=C(C)C4=CC(=O)CCC4(C)C3CCC2(C)[C@@]1(OC(C)=O)C(C)=O (stereo partly specified)
[3]
  Potency: 12.6 µM (active)
[15]
  Potency: inactive
[19]
  Potency: inactive
[11]
  Potency: inactive
[5]
  Potency: inactive
[12]
  Potency: inactive
[6]
  Potency: inactive
[9]
  Potency: inactive
[10]
  Potency: inactive
[20]
  Potency: inactive
